About 83,000 compounds went through this panel and 20% of them were active in at least one assay; those are over-represented in the sample as a whole.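 For each line, cells grew in 96-well plates with the test compound present at a single concentration for 48 hours.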 Unmarked numbers belong to inactive results. Active and inactive are the calls of the source. How the source made its calls: active means growth percent below 10; inactive means the rest.
The molecules below were run on HL-60(TB) leukemia (assay: NCI-60 one-dose screen, 48 h (100 = growth as untreated, 0 = no growth, -100 = all killed)). Conditions: 10 µM unless noted.
CC/C(=C(/c1ccc(Cl)cc1)c1ccc(OCCN2CCOCC2)cc1)c1ccccc1 showed a growth of 104%.
Molecule CSc1nc(S(C)(=O)=O)nc2[nH]c(=O)[nH]c12 has a growth of 108%.
With Cc1cc(=O)oc2cc(Oc3nc(-c4cccs4)cn4c(-c5cccs5)cnc34)ccc12 the growth was 77.6%.
O=[N+]([O-])c1cc(NS(=O)(=O)c2ccccc2)ccc1NS(=O)(=O)c1ccccc1 showed a growth of 113%.
In the case of COc1ccc(S(=O)(=O)NCCNc2nccc(-c3c(-c4cccc([N+](=O)[O-])c4)nc4sccn34)n2)cc1, the growth is reported as 110%.
CCCCCCCCCCCC[S+](C)CC(=O)[O-] (stereo not given) gave a growth of 20.3%.
Work on CC(=O)Nc1cccc(-c2ccc3c(c2)NC(=O)/C3=C\c2ccc[nH]2)c1 yielded a growth of 20.2%.
CCCCc1n(Cc2ccc3ccccc3n2)cc[n+]1Cc1ccc2ccccc2n1 was tested, and the growth was -44.7% (active).
With CC(C)Cc1nc(Nc2ccccc2)[nH]c(=O)c1C#N the growth was 57.7%.
With c1ccc2c(c1)ncn2-c1nc2ccccc2n2c1nc1ccccc12 the growth was 102%.
In the case of COc1ccc(-n2c(-c3ccc(NC(=O)CCCl)cc3)nnc2-c2cc(OC)c(OC)c(OC)c2)cc1, the growth is reported as -12.6% (active).
CSc1ccc(N(C)c2nc(C)nc3c2CCC3)cc1 was tested, and the growth was -28.3% (active).
In the case of NNC(=O)CCCCl, the growth is reported as 102%.
Cn1cc(-c2nonc2-c2c[nH]c3ccc(F)cc23)c2cc(Br)ccc21 showed a growth of 56.5%.
In the case of Cc1ccc(Nc2nc(N)nc(Nc3ccc4ccccc4c3)n2)cc1, the growth is reported as 22.5%.

Source: PubChem BioAssay (NCI)
